Data taken from PubChem BioAssay (Tox21).
Inconclusive results are not listed. Calls of active or inactive are those of the source. Unless noted, calls follow the shape of the full dose curve.

Columns and labels:
[1] = Nuclear factor erythroid 2-related factor 2/antioxidant responsive element (Nrf2/ARE) small molecule agonists: qHTS cell viability counter screen in human keratinocytes (AID 1919968; active = well fitted curve in the direction sought with a large enough effect in the repeat runs; an effect the other way counts as inactive or inconclusive; also: nearly all actives have a fitted effect of over 55% in size; also: potency is read from the fitted curve at half-maximal effect)
Outline: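 Cytotoxicity was multiplexed with the Nrf2/ARE luciferase assay in the same wells. Stably transfected HaCaT keratinocytes were treated with test compounds for 23 h at 37 C. Cell viability was then measured by CellTiter-Fluor fluorescence.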

[2] = Nuclear factor erythroid 2-related factor 2/antioxidant responsive element (Nrf2/ARE) small molecule agonists: luciferase reporter gene qHTS assay in human keratinocytes (AID 1919969); also: nearly all actives have a fitted effect of over 35% in size
[3] = p53 small molecule agonists, cell-based qHTS assay: qHTS cell viability counter screen (AID 1963581); also: nearly all actives have a fitted effect of over 45% in size
Outline: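 Viability was counter-screened in parallel with the p53 agonist reporter by measuring intracellular ATP luminescence in the same HCT-116 p53RE-bla wells after 16 h compound treatment at 37 C.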

[4] = p53 small molecule agonists, cell-based qHTS assay (AID 1963582; active = well fitted activation curve with a large enough effect in the signal ratio in the repeat runs, not every such curve was filed as active; the % refers to the signal ratio)
Outline: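 Cells carrying a p53-responsive bla reporter are treated with test compounds for 16 h at 37 C; beta-lactamase activity is then detected with LiveBLAzer B/G FRET substrate after 2 h at room temperature.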

[5] = target: 5-hydroxytryptamine receptor 2A (Homo sapiens) (UniProt P28223); experiment: 5-hydroxytryptamine receptor 2A (HTR2A) small molecule antagonists, cell-based qHTS assay (AID 1963586); also: nearly all actives have a fitted effect of over 45% in size
Sequence of 5-hydroxytryptamine receptor 2A (Homo sapiens) (P28223 whole entry, looked up): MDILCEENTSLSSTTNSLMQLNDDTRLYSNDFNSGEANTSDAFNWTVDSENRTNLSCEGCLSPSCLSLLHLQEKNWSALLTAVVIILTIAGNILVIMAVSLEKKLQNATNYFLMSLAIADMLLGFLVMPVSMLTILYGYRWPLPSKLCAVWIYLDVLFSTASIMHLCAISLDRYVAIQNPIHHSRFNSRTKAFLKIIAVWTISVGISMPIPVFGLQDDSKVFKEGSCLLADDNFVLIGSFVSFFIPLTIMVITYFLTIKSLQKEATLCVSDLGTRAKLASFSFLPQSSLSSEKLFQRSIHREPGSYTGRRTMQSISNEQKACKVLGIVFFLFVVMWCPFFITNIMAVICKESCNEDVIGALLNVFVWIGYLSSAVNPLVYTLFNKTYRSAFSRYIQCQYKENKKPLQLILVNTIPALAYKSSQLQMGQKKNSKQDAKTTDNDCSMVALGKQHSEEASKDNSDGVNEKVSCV
Outline: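 CHO cells stably expressing human HTR2A were plated for 18 h at 37 C, then loaded with calcium dye for 1 h. Compounds were preincubated 5 min at room temperature before DOI (4 nM solution) was added. Kinetic fluorescence was read for 3 min.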

[6] = target: Muscarinic acetylcholine receptor M1 (Homo sapiens) (UniProt P11229); experiment: Cholinergic receptor muscarinic 1 (CHRM1) small molecule antagonists, cell-based qHTS assay (AID 1963588); also: nearly all actives have a fitted effect of over 40% in size; also: potency is read from the fitted curve at half-maximal effect
Sequence of Muscarinic acetylcholine receptor M1 (Homo sapiens) (P11229 whole entry, looked up): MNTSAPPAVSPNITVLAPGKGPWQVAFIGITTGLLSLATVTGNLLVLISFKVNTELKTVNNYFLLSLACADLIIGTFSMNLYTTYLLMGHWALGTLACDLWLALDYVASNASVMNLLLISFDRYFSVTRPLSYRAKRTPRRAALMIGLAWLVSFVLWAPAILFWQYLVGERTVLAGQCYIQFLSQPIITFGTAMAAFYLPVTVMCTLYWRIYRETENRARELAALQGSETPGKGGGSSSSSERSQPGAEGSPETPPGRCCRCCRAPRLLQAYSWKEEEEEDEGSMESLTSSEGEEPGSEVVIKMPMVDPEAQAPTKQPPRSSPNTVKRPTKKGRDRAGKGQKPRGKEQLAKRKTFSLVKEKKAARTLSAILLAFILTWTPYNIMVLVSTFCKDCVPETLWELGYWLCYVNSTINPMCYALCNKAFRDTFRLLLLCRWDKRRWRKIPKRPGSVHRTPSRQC
Outline: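 Compounds were tested at 15 concentrations in three independent runs. Dye-loaded CHRM1-CHO cells were exposed 5 min at room temperature before stimulation by acetylcholine added at 50nM. Intracellular calcium was read kinetically on FDSS for 3 min.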

[7] = target: Muscarinic acetylcholine receptor M1 (Homo sapiens) (UniProt P11229); experiment: Cholinergic receptor muscarinic 1 (CHRM1) small molecule agonists, cell-based qHTS assay (AID 1963589); also: nearly all actives have a fitted effect of over 35% in size
Outline: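 Cells were plated and incubated 18 h at 37 C/5% CO2, loaded with calcium dye for 1 h at 37 C, then treated with compounds in DMSO. Fluorescence was recorded kinetically at 1 sec intervals.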

[8] = cAMP Responsive Elements (CRE) small molecule agonists, cell-based qHTS assay (AID 1963590)
Outline: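 Cells carrying a CRE-driven beta-lactamase reporter (HEK 293T) are seeded, incubated overnight (18 h), and treated with test compounds for 3 h at 37 C; reporter activity is then detected with a FRET substrate after 2 h at room temperature.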

[9] = cAMP Responsive Elements (CRE) small molecule antagonists, cell-based qHTS assay (AID 1963591; active = well fitted inhibition curve with a large enough effect in the signal ratio in the repeat runs, not every such curve was filed as active; the % refers to the signal ratio)
Outline: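 Cells (CRE-bla HEK 293T, DMEM with 10% dialyzed FBS and 25 mM HEPES) are seeded and incubated 18 h. Compounds are added with NKH477 agonist at 0.25 uM final for 3 h, then FRET substrate for 2 h.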

[10] = target: Beta-2 adrenergic receptor (Homo sapiens) (UniProt P07550); experiment: Adrenergic beta2 receptor (ADRB2) small molecule antagonists, cell-based qHTS assay (AID 1963592); also: nearly all actives have a fitted effect of over 50% in size; also: potency is read from the fitted curve at half-maximal effect; as to activity change, negative = inhibition: series mostly up to about 92 µM
Sequence of Beta-2 adrenergic receptor (Homo sapiens) (P07550 whole entry, looked up): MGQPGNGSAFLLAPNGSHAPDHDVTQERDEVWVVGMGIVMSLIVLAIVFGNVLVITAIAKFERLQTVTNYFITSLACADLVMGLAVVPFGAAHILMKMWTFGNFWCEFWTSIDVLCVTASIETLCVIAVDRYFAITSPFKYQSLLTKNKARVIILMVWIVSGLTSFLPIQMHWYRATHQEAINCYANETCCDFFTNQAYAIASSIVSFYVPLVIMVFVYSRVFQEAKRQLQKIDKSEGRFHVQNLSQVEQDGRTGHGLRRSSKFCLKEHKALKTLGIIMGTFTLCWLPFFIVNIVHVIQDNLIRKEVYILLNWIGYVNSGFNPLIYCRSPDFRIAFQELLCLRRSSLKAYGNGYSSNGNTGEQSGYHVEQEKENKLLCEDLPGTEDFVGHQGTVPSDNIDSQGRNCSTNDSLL
Outline: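 Assay format: CHO-ADRB2 cells, 18-20hr seeding at 37C/5% CO2, then compound plus 1nM isoproterenol agonist mix for 0.5hr RT. Homogeneous time-resolved fluorescence cAMP detection after 1hr, expressed as 665/615 nm ratio.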

[11] = target: D(2) dopamine receptor (Homo sapiens) (UniProt P14416); experiment: Dopamine D2 receptor (DRD2) small molecule agonists, cell-based qHTS assay (AID 1963594); also: nearly all actives have a fitted effect of over 35% in size
Sequence of D(2) dopamine receptor (Homo sapiens) (P14416 whole entry, looked up): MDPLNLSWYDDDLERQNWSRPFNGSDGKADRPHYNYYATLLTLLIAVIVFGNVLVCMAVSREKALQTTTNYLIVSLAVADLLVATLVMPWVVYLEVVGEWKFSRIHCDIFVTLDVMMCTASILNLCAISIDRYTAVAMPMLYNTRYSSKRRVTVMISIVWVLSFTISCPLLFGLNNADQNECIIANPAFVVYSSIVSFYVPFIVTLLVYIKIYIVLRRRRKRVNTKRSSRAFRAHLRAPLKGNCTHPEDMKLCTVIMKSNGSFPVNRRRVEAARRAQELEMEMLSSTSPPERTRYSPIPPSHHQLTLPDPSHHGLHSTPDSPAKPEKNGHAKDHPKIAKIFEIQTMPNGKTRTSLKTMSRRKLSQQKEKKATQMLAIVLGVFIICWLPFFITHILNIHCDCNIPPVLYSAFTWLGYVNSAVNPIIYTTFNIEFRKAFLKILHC
Outline: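 HEK293 cells stably expressing DRD2 were cultured 24 h at 37 C, then given Ro20-1724 (0.1 mM final) and compounds for 10 min at room temperature. NKH477 (200nM) was then added for 30 min. cAMP was read by HTRF.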

[12] = target: D(2) dopamine receptor (Homo sapiens) (UniProt P14416); experiment: Dopamine D2 receptor (DRD2) small molecule antagonists, cell-based qHTS assay (AID 1963595; active = well fitted inhibition curve with a large enough effect in the signal ratio in the repeat runs, with a control signal flat; the % refers to the signal ratio)
Outline: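 Stable D2 receptor HEK293 line, 24 h after seeding. Compound preincubated 10 min, then quinpirole (12 nM) with forskolin analogue NKH477 (200 nM), 30 min, room temperature. Detection by time-resolved FRET of cAMP.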

[13] = G protein-coupled receptor (GPCR) small molecule agonists, calcium flux assay: HEK293 wild type cell line counter screen (AID 1920065)
Outline: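 Seed cells, incubate 18 h (37 C, 5% CO2); add calcium dye, 1 h at 37 C; pin-transfer compounds, ATP control or DMSO; read fluorescence 480/540 nm each second for 3 min.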

[14] = p53 small molecule agonists, cell-based qHTS assay with rat liver microsomes: qHTS cell viability counter screen (AID 1963580); also: nearly all actives have a fitted effect of over 45% in size
Outline: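 Counter screen for cytotoxicity under metabolic activation: rat liver microsomes and NADPH, 0.5 mg/mL final each, added with compounds to p53RE-bla HCT-116 cells; 16 h at 37 C, then ATP luminescence read.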

[15] = target: 5-hydroxytryptamine receptor 2A (Homo sapiens) (UniProt P28223); experiment: 5-hydroxytryptamine receptor 2A (HTR2A) small molecule agonists, cell-based qHTS assay (AID 1963587); also: nearly all actives have a fitted effect of over 30% in size
Outline: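 HTR2A-CHO cells, plated 18 h at 37 C/5% CO2, dye-loaded 1 h at 37 C; compounds in DMSO added by pin tool (agonist mode). Intracellular calcium flux read as kinetic fluorescence on FDSS over 2 min at 1 s intervals.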

[16] = target: Beta-2 adrenergic receptor (Homo sapiens) (UniProt P07550); experiment: Adrenergic beta2 receptor (ADRB2) small molecule agonists, cell-based qHTS assay (AID 1963593);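 also: CHO cells stably overexpressing human ADRB2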
Outline: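 CHO cells stably over-expressing ADRB2 were plated overnight at 37C, then dosed with compounds plus a stimulation mix containing 100uM IBMX and 25uM Ro-20-1724 for 0.5hr at room temperature. cAMP was measured by HTRF competition, 1hr.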

[17] = target: KiSS-1 receptor (Homo sapiens) (UniProt Q969F8); experiment: Human kisspeptin (KISS1R) small molecule agonists, calcium flux assay in KISS1R-HEK293 cells (AID 1920064; active = well fitted curve in the direction sought with a large enough effect in the repeat runs; an effect the other way counts as inactive or inconclusive)
Sequence of KiSS-1 receptor (Homo sapiens) (Q969F8 whole entry, looked up): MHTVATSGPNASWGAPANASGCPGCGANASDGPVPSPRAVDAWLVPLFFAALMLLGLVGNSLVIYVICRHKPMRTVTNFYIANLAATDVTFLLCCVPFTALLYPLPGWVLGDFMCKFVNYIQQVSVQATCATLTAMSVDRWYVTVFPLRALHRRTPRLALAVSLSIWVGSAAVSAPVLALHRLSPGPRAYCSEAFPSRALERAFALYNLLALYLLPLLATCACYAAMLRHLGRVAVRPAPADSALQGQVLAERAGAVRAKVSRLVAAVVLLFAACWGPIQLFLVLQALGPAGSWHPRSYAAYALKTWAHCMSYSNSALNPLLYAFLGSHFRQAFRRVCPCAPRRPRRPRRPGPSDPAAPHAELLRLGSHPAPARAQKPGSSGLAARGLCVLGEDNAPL
Outline: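 Agonist activity is monitored as intracellular calcium rise in engineered HEK293 cells carrying human KISS1R. Cells are dye-loaded for 1 h at 37 C before compound addition, and fluorescence is recorded for 3 min.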

[18] = p53 small molecule agonists, cell-based qHTS assay with human liver microsomes (AID 1963577)
Outline: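 Cells carrying a p53-responsive bla reporter were rested 5 h (37 C, 5% CO2) before compound transfer. Human liver microsomes plus NADPH, 0.5 mg/mL final apiece, supplied metabolism during the 16 h 37 C exposure.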

[19] = p53 small molecule agonists, cell-based qHTS assay with rat liver microsomes (AID 1963578)
Outline: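 Fluorescence from a beta-lactamase reporter under a p53 response element was measured after cells had been incubated 16 h at 37 C with test compound and rat liver microsomes plus NADPH (0.5 mg/mL final each).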

[20] = p53 small molecule agonists, cell-based qHTS assay with human liver microsomes: qHTS cell viability counter screen (AID 1963579); also: nearly all actives have a fitted effect of over 45% in size
Outline: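 Seed p53RE-bla cells at 4,000 per well; incubate 5 h at 37 C; add compound, human liver microsomes and NADPH; incubate 16 h at 37 C; add CellTiter-Glo; after 30 min at room temperature, read luminescence.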
% is scaled to controls: 0 for no effect and ±100 for the full control effect.

CCOc1ccc2nc(N)sc2c1
inactive: Potency [1] | Potency [2] | Potency [3] | Potency [4] | Potency [5] | Potency [6] | Potency [7] | Potency [8] | Potency [9] | Potency [10] | Potency [11] | Potency [12]

CCc1ccccc1
inactive: Potency [1] | Potency [2] | Potency [13] | Potency [14] | Potency [3] | Potency [5] | Potency [15] | Potency [7] | Potency [8] | Potency [10] | Potency [16] | Potency [11] | Potency [12]

C[C@]12CCC(=O)C=C1[C@@H]1C[C@@H]1[C@H]1[C@@H]3[C@@H]4C[C@@H]4[C@@]4(CCC(=O)O4)[C@@]3(C)CC[C@@H]12
active: Potency [6] 18.3 µM
inactive: Potency [1] | Potency [2] | Potency [17] | Potency [13] | Potency [18] | Potency [19] | Potency [20] | Potency [14] | Potency [3] | Potency [4] | Potency [5] | Potency [15] | Potency [7] | Potency [10] | Potency [16] | Potency [11] | Potency [12]

Cc1cc(O)c(C(C)C)cc1Cl
inactive: Potency [1] | Potency [2] | Potency [17] | Potency [13] | Potency [18] | Potency [19] | Potency [20] | Potency [14] | Potency [3] | Potency [4] | Potency [5] | Potency [15] | Potency [6] | Potency [8] | Potency [16] | Potency [11] | Potency [12]

CC(C)C[C@H](NC(=O)CNC(=O)[C@H](Cc1ccc(O)cc1)NC(=O)[C@H](CO)NC(=O)[C@H](Cc1c[nH]c2ccccc12)NC(=O)[C@H](Cc1cnc[nH]1)NC(=O)[C@@H]1CCC(=O)N1)C(=O)N[C@@H](CCCN=C(N)N)C(=O)N1CCC[C@H]1C(=O)NCC(N)=O (stereo in doubt)
inactive: Potency [1] | Potency [2] | Potency [17] | Potency [13] | Potency [18] | Potency [19] | Potency [20] | Potency [14] | Potency [3] | Potency [4] | Potency [8] | Potency [9] | Potency [10] | Potency [16] | Potency [11] | Potency [12]

Brc1c2ccccc2c(Br)c2ccccc12
inactive: activity change, negative = cytotoxicity [1] 9.04% [at 8.39 µM] | activity, positive = activation [2] -5.36% [at 8.39 µM] | activation [13] -0.151% [at 5.23 µM] | activity change, negative = cytotoxicity [20] 1.01% [at 5.99 µM] | activity change, negative = cytotoxicity [3] 12.6% [at 5.99 µM] | activity, negative = inhibition [5] 33.2% [at 5.62 µM] | activation [15] 0.903% [at 7.02 µM] | activity, negative = inhibition [6] -2.59% [at 5.58 µM] | activation [7] -0.0159% [at 6.97 µM] | activation [8] 1.87% [at 8.39 µM] | activity change, negative = inhibition [10] -10.4% [at 8.39 µM] | activation [16] 3.4% [at 8.39 µM] | activation [11] 2.55% [at 8.39 µM]

O=C(O)CC(=O)C(=O)O
inactive: Potency [1] | Potency [2] | Potency [13] | Potency [20] | Potency [3] | Potency [7] | Potency [8] | Potency [9] | Potency [10] | Potency [12]

CN[C@H]1CC[C@@H](c2ccc(Cl)c(Cl)c2)c2ccc(S(N)(=O)=O)cc21
inactive: Potency [2] | Potency [17] | Potency [13] | Potency [18] | Potency [19] | Potency [20] | Potency [14] | Potency [3] | Potency [5] | Potency [7]
active: Potency [1] 61.1 µM | Potency [10] 48.6 µM
